These results are taken from PubChem BioAssay AID1030 (National Center for Advancing Translational Sciences (NCATS), 2008).

Structures are written as SMILES. Out of some 220,000 compounds screened, about 16,000 (7.3%) were called active. Inconclusive results (about 25%) are left out. Only a selection was taken, and actives are over-represented in it overall. Values without a mark were called inactive. The call rests on the fitted dose curve; in most records, active means well fitted inhibition curve with a large enough effect (not every such curve was filed as active); inconclusive means small, poorly fitted or top-dose-only effect, or another doubt; inactive means no such curve, though single readings can be large or run the other way.
Potency means the concentration at half of the fitted maximal effect.

This experiment deals with Aldehyde dehydrogenase 1A1 (Homo sapiens) (UniProt P00352). The experiment in a line: qHTS Assay for Inhibitors of Aldehyde Dehydrogenase 1 (ALDH1A1).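 On activity, negative = inhibition: plate controls were no enzyme wells and a reference inhibitor.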 The settings on record: Purified ALDH1A1, NADH fluorescence, propionaldehyde substrate; series mostly up to 75.3 µM; activity, negative = inhibition: at the top concentration.
Chain of Aldehyde dehydrogenase 1A1 (Homo sapiens) (P00352 whole entry, looked up): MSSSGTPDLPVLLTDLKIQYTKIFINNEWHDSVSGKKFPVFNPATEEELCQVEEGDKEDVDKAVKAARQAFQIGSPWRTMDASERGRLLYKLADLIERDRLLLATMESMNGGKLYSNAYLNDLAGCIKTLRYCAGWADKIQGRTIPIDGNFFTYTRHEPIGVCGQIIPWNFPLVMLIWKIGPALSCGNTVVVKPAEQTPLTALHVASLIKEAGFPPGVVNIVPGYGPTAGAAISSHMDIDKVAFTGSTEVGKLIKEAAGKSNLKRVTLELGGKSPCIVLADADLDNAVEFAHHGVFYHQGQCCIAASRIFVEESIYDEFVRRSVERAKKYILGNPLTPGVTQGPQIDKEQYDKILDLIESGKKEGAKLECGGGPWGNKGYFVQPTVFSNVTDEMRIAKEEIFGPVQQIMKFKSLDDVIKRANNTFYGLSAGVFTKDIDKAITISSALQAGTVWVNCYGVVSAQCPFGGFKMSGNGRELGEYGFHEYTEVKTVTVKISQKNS
With `CSc1ccc(CN(C)CC(=O)NCc2ccc(F)cc2)cc1`, the “activity, negative = inhibition” value was -7.51%.

With `Cc1cccc(NC(=O)CSc2nc3[nH]ncc3c(=O)[nH]2)c1`, the “activity, negative = inhibition” value was 6.36%. Still for that read-out and setting: under `Cc1ccc(-c2csc(NC(=O)c3cnccn3)n2)cc1C` stands 0.726%; under `c1ccc2sc(NN=C3CCCC3)nc2c1`, -5.13%. As for `COc1ccc(C(C)=O)cc1COC(=O)Cn1cnc2ccccc2c1=O`, the Potency was 20 µM (active). Consider `O=C(CSc1cccc[n+]1[O-])NCCCc1ccccc1`, for which the “activity, negative = inhibition” value was 3.85%. On the same count and under the same terms, next, `Cc1cc(N2CCN(C)CC2)nc2ccc(NC(=S)N3CCOCC3)cc12`: 0.325%. On the same count and under the same terms, next, `COC(=O)C1=C(C)Nc2ncnn2C1c1cccnc1` (stereo unspecified): 5.06%; `Cc1ccc(C(=O)NC(=S)NCCN2CCOCC2)cc1`: 5.75%. On to `Cc1cccc(C2c3[nH]c4ccccc4c3CCN2C(=O)c2cc(-c3cccn3C)n[nH]2)n1` (stereo unspecified), for which the “activity, negative = inhibition” value was -6.8%. Take `Cc1cc(C)nc(NNC2=CC(=O)CC(C)(C)C2)n1`: the Potency is 25.1 µM (active). As to `O=C(O)c1cccc(S(=O)(=O)NCCO)c1`, the activity, negative = inhibition was -6.88% [at 13.5 µM]. Still for that read-out and setting: under `O=C(Cn1cnc2c(nnn2-c2ccccc2)c1=O)N1CCC(Cc2ccccc2)CC1` stands 5.85%; under `N=C1C(c2nc3ccccc3[nH]2)=C(O)CN1NC(=O)c1c[nH]c2ccccc12`, 8.77%. On the same count and under the same terms, under `CCc1ccccc1N1C(=O)C2C3CC(=O)C(c4ccccc43)C2C1=O` (stereo unspecified) stands 2.8%. Regarding `O=C(Cc1ccc(F)cc1)N1CCN=C1SCc1cccc([N+](=O)[O-])c1`, the “activity, negative = inhibition” value is -8.83%.

For the compound `CCOC(=O)C1=C(CC)Nc2ccccc2N=C1N`, the “activity, negative = inhibition” value is 10.9%. Same read-out and setting: next, `COc1ccc(NC(=S)Nc2ccc(S(N)(=O)=O)cc2)c(C)c1`: -13.6%; `O=C(Nc1ccc(N2CCN(C(=O)C3CC3)CC2)cc1)c1cccs1`: -2.48%; `O=C(CSc1nc(-c2ccccc2)cs1)Nc1cccc([N+](=O)[O-])c1`: 5.7%. Turning to `O=C(N/N=C/C=C/c1ccco1)c1cccs1`, the Potency was 2 µM (active).

As for `Cc1cc(C)n2nc(SCC(N)=O)nc2n1`, the “activity, negative = inhibition” value is 10.8%. Still for that read-out and setting: under `Cc1[nH][nH]c(=O)c1N=Nc1ccccc1` stands 8.64%; under `COc1ccc(NC(=S)NCCNC(C)=O)cc1`, 4.48%; under `O=C(Nc1ccc(N2CCOCC2)nc1)c1c(F)cccc1F`, 7.81%. Still for that read-out and setting: under `Cc1ccc(CC(=O)Nc2cccc(C#N)c2)cc1` stands -3.78%. On the same count and under the same terms, under `COc1ccc(S(=O)(=O)N2CCCCC2)cc1Br` stands 3.2%; under `CC(C)n1c(-c2ccncc2)n[nH]c1=S`, -10.3%. As for `COCC(C)NC(=O)COc1nncc2ccccc12` (stereo unspecified), the “activity, negative = inhibition” value was 2.02%.

Regarding `O=C(c1ccc(Cl)c([N+](=O)[O-])c1)N1CCN(c2ccccc2)CC1`, the “activity, negative = inhibition” value is 1.09%.

For `NC(=O)c1ccc(N2CCOCC2)nc1`, the “activity, negative = inhibition” value is -2.04%. As to `COc1ccc(S(=O)(=O)N2CCN(C(=O)c3cc(C)oc3C)CC2)cc1`, the “activity, negative = inhibition” value was -3.86%. On the same count and under the same terms, next, `CCN(CC)CCCNC(=O)Cn1cnc2sc(C)c(S(=O)(=O)N3CCN(c4ncccn4)CC3)c2c1=O`: 9.98%. The same measure, in the same setting: under `COc1ccc(C(=O)NC(=S)Nc2ccc(Cl)cn2)cc1OC` stands 10%.

Turning to `CCOc1cccc(C(=O)Nc2cnn(Cc3ccccc3)c2)c1`, the Potency is 3.98 µM (active). As to `Cc1ccc(Oc2ccc(N)cc2)cc1`, the Potency was 17.8 µM (active).

In the case of `O=C(CC1C(=O)NCCN1CC(c1ccccc1)c1ccccc1)NCCc1cn[nH]c1` (stereo unspecified), the Potency is 14.1 µM (active). `COc1ccccc1C(=O)CSc1cccc[n+]1[O-]`: the Potency is 14.1 µM (active). As for `O=C(NCc1ccco1)c1ccc(NS(=O)(=O)c2cccc([N+](=O)[O-])c2)cc1`, the “activity, negative = inhibition” value was 6.56%.

With `CC1(C)C(=O)Nc2ccccc2N1C(=O)COC(=O)Cn1cnc2ccccc2c1=O`, the “activity, negative = inhibition” value is -2.55%. Turning to `O=C(O)c1cccc(S(=O)(=O)Nc2ccc(O)cc2Sc2nc3ccccc3s2)c1`, the Potency was 22.4 µM (active).

Turning to `O=C1CCC(CCC(=O)N2CCCC(C(=O)c3ccc(Cl)cc3)C2)=NN1` (stereo unspecified), the “activity, negative = inhibition” value was 17.7%. Turning to `COC(=O)c1sc(=S)n(-c2ccccc2)c1N`, the Potency was 7.08 µM (active).

As to `Cc1cc([N+](=O)[O-])c(N2CCC[C@@H]2C(=O)O)c([N+](=O)[O-])c1`, the “activity, negative = inhibition” value was 3.99%. Turning to `O=C(c1ccccn1)c1ncc(C(F)(F)F)cc1Cl`, the “activity, negative = inhibition” value was 17.1%. Same read-out and setting: under `Cc1ccc(-c2nc3c(cnn3-c3ccccc3)c(=O)o2)cc1` stands -7.8%; under `C=CCN(C(=O)c1cc(C)cc(C)c1)C1(C(=O)Nc2ccccc2)CCN(C(C)C)CC1`, 7.62%. `O=C(c1ccco1)N1CCC[C@@]2(CCN(Cc3nccs3)C2)C1`: the Potency was 25.1 µM (active).

Regarding `Cc1ccc(C)c(-n2ccnc2SCC(N)=O)c1`, the “activity, negative = inhibition” value is 21.3%. Same read-out and setting: under `CC(C)(C)c1nc2ccccc2c(=O)n1N1C(=O)c2ccccc2C1=O` stands -5.76%. On the same count and under the same terms, next, `Cc1ccc(CNC(=O)CC2Sc3ccccc3NC2=O)cc1` (stereo unspecified): 13.1%; `O=C(Cn1c2[n+](c3ccc(C(F)(F)F)cc31)CCCCC2)Nc1c(F)cccc1F`: -14.3%; `Cc1cccc(-n2cc(CN3CCN(C(=O)c4ncn[nH]4)CC3)c(-c3cccc(F)c3)n2)c1`: 8.62%. `OC1CCCN(c2ncnc3c2nnn3Cc2c(F)cccc2Cl)C1` (stereo unspecified): the Potency is 7.94 µM (active).

With `CCOc1ccc(C(=O)NC2CCN(CC(=O)NCc3cccs3)CC2)cc1`, the “activity, negative = inhibition” value is -4.03%. The same measure, in the same setting: under `C=CCn1c(CCc2ccc(OC(C)C)cc2)n[nH]c1=S` stands -5.12%.
